ATXN2 expr inh = Primary qHTS for Inhibitors of ATXN expression; hit rate 0.72% among 360,000; AID 1745845, 2022; HEK-293 ATXN2-luciferase reporter, luminescence, 24 h; Potency, µM (highest dose often 57 µM), for the others: top-dose activity change, negative = inhibition, actives largely listed as inhibitors; further: potency means the concentration at half of the fitted maximal effect; on the % scale 0 is the no-effect control and ±100 the full control effect; nearly all actives have a fitted effect of over 55% in size
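ATXN2-luciferase reporter cells (luciferase flanked by upstream and downstream ATXN2 gene portions) were treated 24 h at 37 °C with compounds at up to 57 uM. SteadyGlo luminescence gave expression; GF-AFC fluorescence gave viability.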
ATXN viability = Viability Counterscreen for Primary qHTS for Inhibitors of ATXN expression; AID 651635, 2014; hit rate 0.49% among 400,000; Potency, µM (titrated, usually from 56.7 µM), hits mostly cytotoxic; S2 cells (HEK-293 line with an ATXN2-luciferase reporter) viability, CellTiter-Fluor protease fluorescence, 24 h; further: potency means the concentration at half of the fitted maximal effect; nearly all actives have a fitted effect of over 40% in size
TGFb inhibitor = qHTS for Inhibitors of TGF-b; Potency, µM (highest dose often 46.1 µM), for inactives: at the top dose activity, negative = inhibition, actives largely listed as inhibitors; AID 588855, 2011; HepG2 CAGA-GFP TGF-b/SMAD3 reporter, GFP fluorescence, 18 h; TGF-beta stimulated, 500 pg/mL final; hit rate 1.2% among 410,000; further: potency means the concentration at half of the fitted maximal effect; on the % scale 0 is the no-effect control and ±100 the full control effect; nearly all actives have a fitted effect of over 65% in size
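TGF-beta reporter screen: HEPG2 CAGA-GFP, 1% FBS, 500 pg/mL TGF-beta final, 18 h; per-cell GFP summed per well; curves fitted and categorized by class.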
IL-1B inflam inh = qHTS for Inhibitors of Inflammasome Signaling: IL-1-beta AlphaLISA Primary Screen. activity change, % at 57.5 µM. THP-1 LPS/ATP IL-1B secretion, AlphaLISA, 16 h; hits give low values. hit rate 4.7% among 360,000; in the data active means activity change below about -50%; inconclusive means mostly about -30% to -49%; further: on the % scale 0 is the no-effect control and ±100 the full control effect
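Secreted IL-1B measured by AlphaLISA bead assay after 16 h compound exposure of THP-1 cells; compounds (final up to 57.5 uM) added 1 h before LPS (250 ng/mL) and ATP (1.25 mM) stimulation; lower signal means less secretion.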
HepG2 tox = qHTS for Inhibitors of TGF-b: Cytotox Counterscreen | hit rate 0.76% among 410,000 | Potency, µM (titrated, usually from 46.1 µM), without a hit: top-dose activity change, negative = cytotoxicity, most hits filed as cytotoxic | HepG2 CAGA-GFP viability, ATP luminescence, 18 h; further: potency means the concentration at half of the fitted maximal effect
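HepG2 CAGA-GFP cells (1000/well, DMEM with 1% FBS) received compound, then TGF-beta at 500 pg/mL final, and were incubated 18 hours at 37 degrees C. Viability was read by CellTiter-Glo luminescence. Media-only wells were set as complete cell-killing and DMSO as no toxicity.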
The depositor's hits bear a star; i = inactive; ? = inconclusive; nt = not tested or not shown; ! = a repeat was not active. An excerpt weighted towards active compounds, which were near 5.7% of everything screened. Unless noted, the call rests on the fitted dose curve; in most records, active means well fitted curve in the direction sought with a large enough effect; inconclusive means small, poorly fitted or top-dose-only effect, or another doubt; inactive means no such curve, though single readings can be large; an effect the other way counts as inactive or inconclusive.

SMILES | ATXN2 expr inh | ATXN viability | TGFb inhibitor | IL-1B inflam inh | HepG2 tox
CC(=O)Nc1sc(N/N=C/c2ccccc2)nc1-c1ccc(C)cc1 | 14% | i | -1% | -90* | -10%
Oc1ccc(-c2nc3ccccc3s2)cc1 | nt | i | ? | 14 | -59%
CCN(C(=O)c1c(O)c2c(Cl)cccc2n(C)c1=O)c1ccccc1 | -11% | nt | nt | nt | nt
Cc1cc(C)c(C(CC(=O)c2cccs2)C(C#N)C#N)c(C)c1 (stereo unspecified) | ? | nt | 18µM* | -105* | 13µM*
COc1ccc(N2CCN(C(CNC(=O)C(=O)NCCc3c[nH]c4ccccc34)c3ccco3)CC2)cc1 (stereo unspecified) | 2% | i | -23% | -52* | -38%
CCN1C(=O)/C(=C2\SC(=S)N(CCCOC)C2=O)c2ccccc21 | -3% | i | 12% | -8 | 4%
O=C(Nc1cccc(S(=O)(=O)N2CCCC2)c1)[C@@H]1O[C@H](CO)[C@@H](O)[C@H]1O | 14% | i | 24% | -76* | -1%
Cc1nnc(SCc2nc(N)nc(Nc3ccccc3)n2)s1 | 36% | i | 2% | -20 | 1%
COc1ccc(/C=N/NC(=O)c2cccc([N+](=O)[O-])c2)c2ccccc12 | 18µM* | ? | -6% | 37 | -18%
Clc1cccc(CN2CCc3c([nH]c4ccccc34)C2)c1Cl | nt | ? | ? | -62* | -57%
C/C(=N/NC(=O)c1ccncc1)c1ccc(NC(=O)c2ccc(Cl)cc2Cl)cc1 | 31% | i | 0% | 16 | 8%
Cc1onc(-c2ccccc2)c1C(=O)OCC(=O)Nc1ccc(OC(F)(F)F)cc1 | ? | i | 13µM* | -50* | -36%
COCC(C)n1c(C)cc(C(=O)COC(=O)c2cccn2C)c1C (stereo unspecified) | 18µM* | i | -12% | ? | -5%
Cc1ccc(-c2noc(-c3c(C)noc3C)n2)cc1 | nt | i | 2% | 28 | 0.89µM*
Cc1c(C2(c3cc(C(C)C)c(O)c(Br)c3C)OS(=O)(=O)c3ccccc32)cc(C(C)C)c(O)c1Br | nt | nt | -26% | nt | -8%
COc1ccc(C(=O)CN2C(=O)NC3(CCc4ccccc43)C2=O)cc1 (stereo unspecified) | 2% | i | 14% | 5 | 4%
CC(C)c1ccc(N2C=Nc3ccc(C(C)C)cc3C2)cc1 | -21% | ? | ? | -97* | -62%
CC(C)(C)c1ccc(C(=O)Nc2ccc(CC(=O)O)cc2)o1 | 0.4µM* | i | -25% | 3 | 2%
COc1ccc(CCNC(=O)Cc2c(C)c3cc4c(C(C)(C)C)coc4c(C)c3oc2=O)cc1 | nt | nt | -16% | nt | 2%
COc1ccc(-c2[nH]ncc2/C=C(/C#N)C(=O)NC2CCCCCC2)cc1 | ? | ? | 0% | -88* | -101%
CC(C)C[C@H](NC(=O)c1nc[nH]c1C(=O)NC1CCN(C(=O)OC(C)(C)C)CC1)C(=O)OC(C)(C)C | ? | ? | ? | -4 | -77%
COCCN(C(=O)COC(=O)c1ccc2[nH]c(C)c(C)c2c1)c1c(N)n(Cc2ccccc2)c(=O)[nH]c1=O | 7% | i | -4% | -27 | 4%
O=C(Nc1ccc(Cl)cc1)Nc1nnc(-c2ccncc2)s1 | ? | ? | ? | ? | 4%
CCO[C@@H]1OC(C(=O)N2CCN(Cc3ccccc3)CC2)=C[C@H](c2ccc(Br)cc2)[C@H]1CCCO | -36% | ? | -26% | -22 | -4%
COCC(C)N1CC(O)=C(c2nc(-c3ccc(Cl)cc3)cs2)C1=N (stereo unspecified) | -28% | i | -2% | -53* | -14%
SMILES | ATXN2 expr inh | ATXN viability | TGFb inhibitor | IL-1B inflam inh | HepG2 tox
CCOC(=O)N1CCN(C2=C(NS(=O)(=O)c3ccc(C)cc3)C(=O)c3ccccc3C2=O)CC1 | nt | 32µM* | 22µM* | 11 | -98%
CCC(C)C(NC(=O)OC(C)(C)C)C(=O)NC1COC2CC(n3ccc(NC(C)=O)nc3=O)OC12 (stereo unspecified) | nt | nt | -6% | nt | 5%
N#Cc1ccc(C(=O)Nc2nnc(-c3cccs3)o2)cc1 | ? | i | -9% | 34 | -20%
O=C(O)c1ccc(O)c2ncc(N3CCOCC3)cc12 | -8% | nt | nt | nt | nt
CC(=O)c1ccc(N2CCN(C(=O)CCCn3c(=O)[nH]c4ccc(Br)cc4c3=O)CC2)cc1 | nt | ? | ? | -30 | -59%
CC1CN(Cc2cccn2-c2ncccn2)Cc2cc(Cl)ccc2O1 (stereo unspecified) | nt | i | nt | nt | nt
Cc1cc(C)nc(/N=C(\N)Nc2ccc(-c3ccccc3)cc2)n1 | ? | i | ? | nt | -27%
CCN1C(=NCCOC)N[C@@H](CCc2ccccc2)[C@H](C(=O)OC)[C@H]1C | 2% | i | -1% | 11 | 1%
O=C(N/N=C/c1cn(-c2cccs2)nc1-c1ccccc1)c1ccccc1O | 0% | ? | 11µM* | 77 | -47%
O=C(/C(=C\c1ccccc1)c1nc2ccccc2[nH]1)c1ccc(Cl)cc1 | ? | nt | ? | -100* | -56%
CC(=O)N1CCCc2cc(S(=O)(=O)N3CCCC(C(=O)N4CCN(c5ccccc5)CC4)C3)ccc21 (stereo unspecified) | ? | ? | ? | -25 | -31%
CCCCCn1c(CN2CCN(c3cccc(Cl)c3)CC2)nc2c1c(=O)[nH]c(=O)n2C | 25µM* | ? | ? | -23 | -71%
Cc1ccc(C(=O)Nc2nc(=O)n(C(=O)C3CC3)s2)cc1 | 0% | i | 12% | ? | 4%
CCOC(=O)C1(Cc2cccc(OC)c2)CCN(Cc2cnc(N)nc2)CC1 | -16% | i | 11% | -1 | 1%
O=C(CCNS(=O)(=O)c1ccc(Br)cc1)NCc1ccc(Cl)cc1 | -10% | i | -11% | -20 | 11µM*
COc1ccc(C(=O)CC(=O)c2ccc(F)cc2)cc1 | nt | i | -18% | -53* | -6%
Cc1cccc(NC(=O)C2CCCN2S(=O)(=O)c2ccc3nc(-c4ccccc4)[nH]c3c2)c1 (stereo unspecified) | nt | nt | ? | nt | -25%
O=C(CCl)Nc1ccc(N=Nc2ccccc2)cc1 | nt | 20µM* | ? | -98* | 22µM*
COc1ccc(NC(=O)CN(C)C(=O)c2cn(-c3ccccc3)nc2-c2ccc(OC)cc2)cc1 | nt | i | 0% | -18 | -25%
CN(C)/C=N/c1sc2c(c1C#N)CCCC2 | 16% | ? | 13% | -13 | -21%
O=C(CN1CCCC1)Nc1cc(C(F)(F)F)cc(C(F)(F)F)c1 | -33% | i | 0% | -69* | -33%
CN(C)c1ccc(/C=C/c2ccc3ccccc3n2)cc1 | nt | nt | 29% | 27 | 5.6µM*!
COc1cc(-c2ccc3sc(-c4ccsc4)c(C#CCO)c3c2)cc(OC)c1OC | 25µM* | ? | 16µM* | 0 | -34%
O=C(CN1CCN(c2ccc(Cl)cc2)CC1)Nc1ccc(Cl)c(C(F)(F)F)c1 | ? | ? | 10µM* | nt | -40%
O=C(c1ccccc1)c1cc2c(cc1[N+](=O)[O-])OCCO2 | -6% | i | 1% | -10 | 2%

Source: PubChem (National Center for Advancing Translational Sciences (NCATS))
